These results are taken from PubChem BioAssay.

The structures appear in SMILES notation. Results filed as inconclusive are left out. Active and inactive are the calls of the source. Rule as the data show it, unless noted: active = inhibition above about 30%; inactive = the rest.

The nature of assay [1]: reducers of endogenous Her2 protein level, primary screen, SKBR3 breast tumor cells, AlphaScreen, ATP viability (AID 461;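 active = Her2 level under about 52% in both replicate screens, with viability over 70% of control, limit read from the data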;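 as to Her2 level: lower value means less Her2 protein in the cells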;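 as to viability: percent of carrier control wells set as 100% viability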). Particulars: 18-24 h, measured here: SKBR3 viability, ATP luminescence, at 10 µM. A general note: Alpha assays give light when donor and acceptor beads are brought close together.
For assay [2], the target named is Receptor tyrosine-protein kinase erbB-2 (Homo sapiens) (UniProt P04626). The assay is described as above. Particulars: 18-24 h, at 10 µM, stronger effect = lower value.
The nature of assay [3]: SK-BR-3 cell growth inhibitors, pilot screen, 24 h, human (AID 572;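 active = viability at or below 10% of carrier control in both of two separate runs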;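 also: compound exposure lasted between 18 and 24 h rather than exactly 24 h; 100% = carrier-treated control wells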). The settings on record: SK-BR-3 viability, CellTiter-Glo luminescence, at 10 µM, stronger effect = lower value. (In ATP-based viability assays light output follows the ATP content of the culture.)
Assay [4] in a line: HUVEC growth inhibition – cell-based, human, primary screen (AID 575;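 active = viability at or below 30% in both replicate assays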;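 also: 100% = median of untreated cell wells with 0.1% DMSO on each plate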). Particulars: HUVEC proliferation, CellTiter-Glo luminescence, 72 h; at 10 µM; stronger effect = lower value.
The nature of assay [5]: growth inhibitors of H69AR lung tumor, primary screen, human, duplicate replicates (AID 580;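 active = viability at or under a set limit in both replicates, limit being median viability minus 3 SD, cut at about 48% in these data, passing the limit was not always enough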;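 also: 100% = mean luminescence of untreated wells and 0% = no signal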). The settings on record: H69AR lung tumor cells viability, ATP luminescence, 72 h; at 10 µM; stronger effect = lower value.
Assay [6] is described as follows: reversal of MRP1-mediated doxorubicin resistance, pilot screen, H69AR cells, doxorubicin co-treatment (AID 601;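 active = viability loss from added drug above about 55%, and viability with drug at most 40%, in both replicates, limit read from the data, passing the limit was not always enough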). Particulars: CellTiter-Glo, 72 h, at 10 µM; for differential viability (reversal): stronger effect = higher value.
The nature of assay [7]: 384-well plate pilot, post-Golgi transport modulator project, inhibition of yeast transport mutant growth (AID 636; in the data active = inhibition above about 31%). Particulars: absorbance 615 nm, about 18 h, stronger effect = higher value.
Assay [8] is described as follows: growth suppression of yeast trafficking mutant, preliminary HTS, modulators of trafficking downstream of Golgi apparatus project, 1536-format plate, OD 615 nm (AID 637). Particulars: yeast transport mutant growth, absorbance 615 nm, 18 h; stronger effect = higher value.
A short description of assay [9]: OD615 S. cerevisiae growth inhibition, permissive medium, pilot counter-assay, permissive growth control for S. cerevisiae lifespan shortening project (AID 705;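 active = growth inhibition above 25% in both replicates, a cutoff set 3 SD above the mean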). The settings on record: OD615, 24 h, at 10 µM, stronger effect = higher value.
Assay [10] in a line: Restrictive medium S. cerevisiae growth inhibition, OD615, pilot screen of yeast lifespan reduction project, restrictive growth control (AID 706;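 active = growth inhibition above a set limit, 3 SD over mean compound inhibition, in both replicates, cut at about 43% in these data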;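 also: modified DeaD lifespan yeast strain shifted to restrictive glucose medium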). The settings on record: OD615, 48 h, at 10 µM, stronger effect = higher value.
A short description of assay [11]: viability gain of MRP-1-high H69AR cells under doxorubicin, pilot screen, MRP-1 activator project, CellTiter-Glo, duplicate (AID 807;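 active = viability increase at or above a cutoff of the median across tested compounds plus 3 SD, cut at about 8.5% in these data, passing the limit was not always enough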;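 also: compound pretreatment 18-22 h then 72 h combined with doxorubicin; 0% = doxorubicin alone and 100% = vehicle without doxorubicin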). The settings on record: H69AR viability with doxorubicin, CellTiter-Glo luminescence; at 10 µM; stronger effect = higher value.
Assay [12] in a line: growth suppression of beta-catenin knockout HCT116, pilot screen, human colon tumor cells (AID 823;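 active = cell viability at or below a set limit in both duplicate runs, the limit being the all-compound median minus 4 SD, cut at about 23% in these data, passing the limit was not always enough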;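 also: 0% = wells killed by 20 µM Hyamine and 100% = untreated DMSO cell wells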). Particulars: CellTiter-Glo, 60 h, at 10 µM, stronger effect = lower value.
A short description of assay [13]: growth suppression of PTEN-deleted HCT116, pilot screen, cell-based, HCT116 clonal line, CellTiter-Glo (AID 824;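 active = viability at or below 27.92% in each of two runs, the all-compound median minus 4 SD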;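 also: 0% = 20 µM Hyamine control and 100% = vehicle cell control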). Particulars: 60 h, at 10 µM, stronger effect = lower value.
The nature of assay [14]: inhibitors of the yeast RAM network, pilot screen, dse1pr::URA3 reporter, 5-FOA selection (AID 869;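 active = inhibition over a set limit, the all-compound mean plus 3 SD, in both replicate runs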;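 also: 0% = DMSO wells with no growth and 100% = 10 µM 1-NA-PP1 with full growth; RAM network block rescues cells from 5-FOA so hits raise OD615 growth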). Particulars: S. cerevisiae dse1pr::URA3 5-FOA growth, OD615, 2 d; at 10 µM; stronger effect = higher value; strain carries analog-sensitive mutant Cbk1 kinase.
The nature of assay [15]: RAM signaling pathway blockade in yeast – S. cerevisiae, Pdr1DBD-CYC8 efflux-inhibited sensitized strain, primary screen (AID 1298;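 active = RAM network inhibition above 8.4% in each of two replicates, 3 SD over the compound average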;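 also: 0% = DMSO untreated cells without growth and 100% = 10 µM 1-NA-PP1 full growth; higher means more yeast growth rescued from 5-FOA killing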). The settings on record: S. cerevisiae cbk1-as DSE1-URA3 strain, 5-FOA growth OD615, 2 d; at 50 µM; stronger effect = higher value.
Setting [16] is: H69AR cells + 2 uM doxorubicin, measured here: viability with 2 uM doxorubicin, stronger effect = lower value.
[17] abbreviates: H69AR cells, compound alone cytotoxicity.

Chain of Receptor tyrosine-protein kinase erbB-2 (Homo sapiens) (P04626 whole entry, looked up): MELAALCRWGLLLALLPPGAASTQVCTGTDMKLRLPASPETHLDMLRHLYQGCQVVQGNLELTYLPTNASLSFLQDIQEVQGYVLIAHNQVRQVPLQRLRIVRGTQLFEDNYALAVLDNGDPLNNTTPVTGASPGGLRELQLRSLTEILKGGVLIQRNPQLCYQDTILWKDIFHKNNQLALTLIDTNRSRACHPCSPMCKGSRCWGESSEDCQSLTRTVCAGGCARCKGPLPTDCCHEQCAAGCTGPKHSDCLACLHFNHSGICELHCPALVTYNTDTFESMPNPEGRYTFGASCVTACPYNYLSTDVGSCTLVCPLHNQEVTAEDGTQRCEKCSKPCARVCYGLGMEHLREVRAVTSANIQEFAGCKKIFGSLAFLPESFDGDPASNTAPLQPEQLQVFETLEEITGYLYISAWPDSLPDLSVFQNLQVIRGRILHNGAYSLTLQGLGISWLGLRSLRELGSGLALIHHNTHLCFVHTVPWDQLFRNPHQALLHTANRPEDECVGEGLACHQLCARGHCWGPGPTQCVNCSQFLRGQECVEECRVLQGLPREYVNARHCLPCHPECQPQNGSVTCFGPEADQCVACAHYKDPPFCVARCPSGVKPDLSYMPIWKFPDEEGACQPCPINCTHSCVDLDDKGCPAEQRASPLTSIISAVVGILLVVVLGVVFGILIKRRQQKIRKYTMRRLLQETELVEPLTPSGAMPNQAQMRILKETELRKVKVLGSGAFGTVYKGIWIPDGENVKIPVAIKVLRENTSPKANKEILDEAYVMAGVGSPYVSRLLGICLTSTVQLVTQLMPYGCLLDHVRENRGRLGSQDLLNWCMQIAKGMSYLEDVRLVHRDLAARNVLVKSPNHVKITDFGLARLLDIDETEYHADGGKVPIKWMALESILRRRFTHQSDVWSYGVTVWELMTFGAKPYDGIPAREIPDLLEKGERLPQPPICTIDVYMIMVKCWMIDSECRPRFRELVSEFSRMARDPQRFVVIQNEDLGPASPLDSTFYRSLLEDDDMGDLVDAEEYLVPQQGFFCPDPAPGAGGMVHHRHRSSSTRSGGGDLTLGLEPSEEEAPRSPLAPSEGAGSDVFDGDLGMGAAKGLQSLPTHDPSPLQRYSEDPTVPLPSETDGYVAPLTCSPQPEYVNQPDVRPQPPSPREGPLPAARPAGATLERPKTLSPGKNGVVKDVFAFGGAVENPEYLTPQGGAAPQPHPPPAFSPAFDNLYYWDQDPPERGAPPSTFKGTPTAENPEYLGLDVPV

In general, viability refers to a read-out of living cells in per cent, often relative to untreated cells. A word on the inhibition: it is the drop in the measured response relative to a control, in per cent. Regarding `O=C(Cn1ncc2c(=O)oc3ccccc3c21)NCCCN1CCCC1=O`, the viability was 86.5% in assay [1]; 86.5% (inactive) in assay [3]; 93.1% (inactive) in [4]; 101% (inactive) in assay [5]; 84.4% in assay [6] (setting [16]); 101% in assay [6] (setting [17]). The viability is 101% (inactive) in assay [12] and 113% (inactive) in assay [13]. Further, in assay [2], the Her2 level is 106% (inactive). In assay [6] (H69AR cells + 2 uM doxorubicin), the differential viability (reversal) is 16.6% (inactive). Also, the inhibition is 1.79% (inactive) in assay [7], -3% (inactive) in assay [8] and 1.86% (inactive) in assay [14]. Also, the growth inhibition in assay [9] was 1.48% (inactive); in assay [10] it was -6.73% (inactive). In addition, the viability increase in assay [11] was -0.08% (inactive). In [15], the RAM network inhibition was 3.58% (inactive).

`Cc1ccc(S(=O)(=O)NCCOC(=O)Nc2sc(=S)n(C)c2C)cc1`: the viability was 75.5% in [1]; 75.5% (inactive) in [3]; 90% (inactive) in [4]; 101% (inactive) in assay [5]; 94.1% in [6] (setting [16]); 101% in assay [6] (setting [17]). For the same compound, the viability in assay [12] was 115% (inactive); in [13], 88.2% (inactive). For the same compound, in assay [2], the Her2 level is 96.5% (inactive). Moreover, the differential viability (reversal) in assay [6] (H69AR cells + 2 uM doxorubicin) was 7.26% (inactive). Further, the inhibition is -2.84% (inactive) in assay [7], 14.9% (inactive) in assay [8] and 1.25% (inactive) in assay [14]. Besides, the growth inhibition is 6.39% (inactive) in [9] and 23.1% (inactive) in [10]. The viability increase in assay [11] is -3.78% (inactive). Further, the RAM network inhibition in assay [15] is 1.73% (inactive).

As to `Cc1csc(NC(=O)C(Cc2ccccc2)n2cccc2)n1` (stereo not given), the viability is 91.5% in assay [1]; 91.5% (inactive) in [3]; 101% (inactive) in assay [4]; 87.6% (inactive) in assay [5]; 82.4% in assay [6] (setting [16]); 87.6% in assay [6] (setting [17]). Besides, the values for the viability in assay [12] and in assay [13] were 73.8% (inactive) and 73.1% (inactive), respectively. In assay [2], the Her2 level is 87% (inactive). For the same compound, in [6] (H69AR cells + 2 uM doxorubicin), the differential viability (reversal) is 5.21% (inactive). Besides, the inhibition in [7] was -3.73% (inactive); in assay [8], 6.56% (inactive); in [14], 1.32% (inactive). The growth inhibition is -13.9% (inactive) in assay [9] and -8.47% (inactive) in assay [10]. The viability increase in [11] was -5.96% (inactive). In addition, the RAM network inhibition in [15] was 6.15% (inactive).

Take `COC(=O)CN1C(=O)CC(C)(C)S(=O)c2ccccc21` (stereo not given): the viability is 114% in assay [1]; 114% (inactive) in assay [3]; 118% (inactive) in assay [4]; 99.3% (inactive) in assay [5]; 90.4% in assay [6] (setting [16]); 99.3% in assay [6] (setting [17]). Moreover, the values for the viability in assay [12] and in assay [13] were 107% (inactive) and 99.7% (inactive), respectively. The Her2 level in assay [2] is 110% (inactive). In addition, the differential viability (reversal) in assay [6] (H69AR cells + 2 uM doxorubicin) was 8.85% (inactive). For the same compound, the figures for the inhibition in [7], in assay [8] and in [14] were -4.4% (inactive), 16.3% (inactive) and 0.32% (inactive), respectively. Further, the values for the growth inhibition in [9] and in assay [10] were -14.5% (inactive) and -3.88% (inactive), respectively. Moreover, in [11], the viability increase is -0.45% (inactive). Further, the RAM network inhibition in assay [15] was 2.09% (inactive).

For `Cn1c(=O)c2c(nc(SCCCC#N)n2Cc2c(F)cccc2Cl)n(C)c1=O`, the viability in assay [1] is 102%; in assay [3], 102% (inactive); in assay [4], 91.8% (inactive); in assay [5] it was 77.3% (inactive); in [6] (setting [16]), 15.9%; in assay [6] (setting [17]), 77.3%. In addition, the viability in assay [12] was 89.2% (inactive); in [13], 86.1% (inactive). Further, the Her2 level in [2] was 108% (inactive). The differential viability (reversal) in assay [6] (H69AR cells + 2 uM doxorubicin) was 61.3% (active). In addition, the inhibition was -1.33% (inactive) in [7], 1.17% (inactive) in assay [8] and 3.15% (inactive) in assay [14]. In addition, the results for the growth inhibition in assay [9] and in assay [10] were -13.5% (inactive) and 5.36% (inactive), respectively. The viability increase in assay [11] is -4.16% (inactive). Besides, the RAM network inhibition in assay [15] was 4.98% (inactive).
